High-throughput results (PubChem)
This is a sample that favours compounds with a hit; in the whole collection about 3.1% have one here.
VDR inhibitor: blocks the human vitamin D receptor; VDR-SRC2-3 peptide fluorescence polarization, 2 h; Potency, µM, for the others: max response, negative = inhibition, hits mostly inhibitors; 0.93% of 400,000 active; also: % is scaled to controls: 0 for no effect and ±100 for the full control effect
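Fluorescence polarization assay measuring small-molecule disruption of VDR binding to the coregulator peptide SRC2-3. Compounds were pin-transferred (23 nl) into the reagent mix and incubated 2 h at room temperature before reading.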
Pin1 inh: inhibitors of human Pin1; Pin1 FP peptide displacement, HiFluor488, 10 min; Potency, µM (top dose mostly 115 µM), without a hit: at the highest dose activity, negative = inhibition, actives largely listed as inhibitors; Q13526; 0.009% of 390,000 active; AID 504891; active = well fitted inhibition curve with a large enough effect in the polarisation, with a control signal flat, not every such curve was filed as active; inconclusive = small, poorly fitted or top-dose-only effect, or effect the other way, or a change in a side signal; inactive = no such curve, though single readings can be large or run the other way; the % refers to the polarisation; also: % is scaled to controls: 0 for no effect and ±100 for the full control effect
ASM inhibitor: inhibitors of human secretory acid sphingomyelinase. 0.006% of 340,000 active. P17405. placental ASM, HMU-PC fluorogenic substrate, 60 min. Potency, µM (titrated, usually from 57.5 µM), inactives show top-dose activity change, negative = inhibition, usual class: inhibitors
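Fluorogenic HMU-PC substrate (9 uM final) is turned over by placental ASM in 60 min at 37 C after a 10 min compound preincubation. Reaction ended by alkaline stop (pH 10), with fluorescence read at 386/447 nm.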
PLK1 PBD block: PLK1 (human) polo-box domain binding inhibition | P53350 | AID 720504 | 2.8% of 360,000 active | Potency, µM, inactives show max response, negative = inhibition, usual class: inhibitors | Plk1 PBD binding of FITC phosphopeptide, fluorescence polarization; also: series mostly up to about 57 µM; % is scaled to controls: 0 for no effect and ±100 for the full control effect; nearly all actives have a fitted effect of over 65% in size
Target sequence (P53350 whole entry, looked up, the tested form may be a part): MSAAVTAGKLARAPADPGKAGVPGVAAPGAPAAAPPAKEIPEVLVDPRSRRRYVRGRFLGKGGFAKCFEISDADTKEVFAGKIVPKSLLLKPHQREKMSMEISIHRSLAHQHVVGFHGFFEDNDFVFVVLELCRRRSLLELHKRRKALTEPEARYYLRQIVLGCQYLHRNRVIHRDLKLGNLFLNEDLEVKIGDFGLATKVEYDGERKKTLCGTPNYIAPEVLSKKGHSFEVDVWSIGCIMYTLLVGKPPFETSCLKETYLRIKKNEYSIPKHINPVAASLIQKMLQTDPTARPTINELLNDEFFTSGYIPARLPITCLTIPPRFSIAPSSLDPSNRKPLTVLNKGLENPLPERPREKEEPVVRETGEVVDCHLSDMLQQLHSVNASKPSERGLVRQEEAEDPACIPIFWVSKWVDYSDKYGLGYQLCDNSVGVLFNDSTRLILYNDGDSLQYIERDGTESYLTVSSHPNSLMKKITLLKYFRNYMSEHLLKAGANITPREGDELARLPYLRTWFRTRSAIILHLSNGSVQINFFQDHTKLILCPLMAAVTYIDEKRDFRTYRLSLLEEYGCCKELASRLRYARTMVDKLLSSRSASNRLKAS
Tb PFK inh: inhibitors of T. brucei phosphofructokinase | O15648 | T. brucei PFK, ADP-Glo luminescence | Potency, µM (highest dose often 57.5 µM), for inactives: top-dose activity, negative = inhibition, actives largely listed as inhibitors | 0.17% of 330,000 active | AID 485367;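 also: 0% = uninhibited 1x PFK enzyme wells and -100% = no-enzyme wells; nearly all actives have a fitted effect of over 60% in size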
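Compounds were pin-transferred as a titration series up to 57 uM into substrate buffer (0.5 mM F6P, 0.1 mM ATP, pH 8.0), then 1.25 nM PFK was added and reactions ran 45 min before ADP-Glo detection.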
TDP1 inh: blocks human tyrosyl-DNA phosphodiesterase 1. Q9NUW8. recombinant TDP1, AlphaScreen DNA substrate cleavage. Potency, µM (highest dose often 130 µM), inactives show top-dose activity change, negative = inhibition, most hits filed as inhibitors. 0.28% of 350,000 active. AID 485290; also: % is scaled to controls: 0 for no effect and ±100 for the full control effect; nearly all actives have a fitted effect of over 40% in size
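Steps: enzyme plus compound, 15 min RT; add biotin/phosphotyrosine-FITC oligonucleotide (15 nM final), react 5 min; add donor/acceptor beads (10 ug/ml final), 10 min; read AlphaScreen. Tdp1 at 1 nM final.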
Numbers without * were called inactive; [ ] = remark or other dose. Unless noted, calls follow the shape of the dose curve; as a rule, active = well fitted curve in the direction sought with a large enough effect; inconclusive = small, poorly fitted or top-dose-only effect, or another doubt; inactive = no such curve, though single readings can be large; an effect the other way counts as inactive or inconclusive. Potency is read from the fitted curve at half-maximal effect.

For CC(=O)Nc1ccc(Sc2ccccc2C(=O)O)cn1 the results were VDR inhibitor 4%, Pin1 inh 0%, ASM inhibitor 0%, PLK1 PBD block -11% and Tb PFK inh 6%.
Screening O=C(OCCN1CCOCC1)c1ccc(OCCN2CCOCC2)cc1 returned VDR inhibitor 8%, Pin1 inh 4%, ASM inhibitor 3%, PLK1 PBD block -4%, Tb PFK inh -1% and TDP1 inh -1%.
For COc1ccccc1C(=O)NNC(=O)C(=O)Nc1ccc(C)c(Cl)c1 the results were VDR inhibitor -22%, Pin1 inh 93%, ASM inhibitor -1%, PLK1 PBD block 30µM*, Tb PFK inh 23% and TDP1 inh 12%.
For O=C(c1ccco1)[C@@H]1[C@@H]2C(=O)N(c3ccccc3)C(=O)[C@@H]2C2c3ccccc3C=CN21 (stereo partly specified) the results were VDR inhibitor -15%, Pin1 inh inconclusive, ASM inhibitor 6%, PLK1 PBD block inconclusive, Tb PFK inh 0% and TDP1 inh 8%.
`CN(C)C(=O)Nc1ccc(Oc2ccc(Cl)cc2)cc1` gave VDR inhibitor 2% and TDP1 inh 11%.
Screening O=C(NNC(=O)c1cccc(Br)c1)Nc1ccc(Cl)cc1 returned VDR inhibitor inconclusive, Pin1 inh -1%, ASM inhibitor 2%, PLK1 PBD block 21µM*, Tb PFK inh -1% and TDP1 inh 1%.
For CC1COc2ccccc2C1=O (stereo unspecified) the results were VDR inhibitor 8% and TDP1 inh 6%.
CC(=O)NCc1ccc(C(=O)CCl)cc1 was read as VDR inhibitor -3%, Pin1 inh 4%, ASM inhibitor 1%, PLK1 PBD block 4.2µM*, Tb PFK inh -4% and TDP1 inh -5%.
`O=C(O)c1ccc(N2C(=O)CC(SC(=NCc3ccc4c(c3)OCO4)Nc3ccccc3)C2=O)cc1` (stereo unspecified) gave VDR inhibitor -19%, Pin1 inh inconclusive, ASM inhibitor -1%, PLK1 PBD block 53µM*, Tb PFK inh -4% and TDP1 inh 6%.
Screening NC(=O)C1CC(=O)N(c2ccc(OCc3ccc(Cl)cc3)cc2)C1 (stereo unspecified) returned VDR inhibitor inconclusive, Pin1 inh -2%, ASM inhibitor -2%, PLK1 PBD block 6µM*, Tb PFK inh -11% and TDP1 inh 6%.
For O=C1NC(c2ccccc2)Nc2c1sc(=S)n2-c1ccccc1 (stereo unspecified) the results were VDR inhibitor -6%, Pin1 inh 0%, ASM inhibitor -1%, PLK1 PBD block 21µM*, Tb PFK inh -2% and TDP1 inh -3%.
`CCn1c(Cl)c(C=O)s/c1=N\S(=O)(=O)c1ccccc1` gave VDR inhibitor 3.2µM*, Pin1 inh 22%, ASM inhibitor 3%, PLK1 PBD block 12µM*, Tb PFK inh -26% and TDP1 inh 0%.
For O=C(Nc1ccccc1C(=O)O)c1cccc(S(=O)(=O)N2CCCC2)c1 the results were VDR inhibitor -2%, Pin1 inh 4% and TDP1 inh 0%[12.3 µM].
Screening O=C(O)CCc1nc(-c2ccccc2)c(-c2ccccc2)o1 returned VDR inhibitor -19%, Tb PFK inh 0% and TDP1 inh 9%[56.1 µM].
For O=[N+]([O-])c1ccc2c(c1N1CCCCC1)=NC1(CCCCC1)[N+]=2[O-] the results were VDR inhibitor -9%, Pin1 inh -18%, ASM inhibitor -2%, PLK1 PBD block 21µM* and Tb PFK inh -8%.
For COc1cccc(-n2nnnc2SCC(=O)Nc2ccccc2OC)c1 the results were VDR inhibitor 3%, Pin1 inh 16%, ASM inhibitor -2%, PLK1 PBD block -1% and Tb PFK inh -15%.
For Cc1n[nH]c(C)c1CCc1nc2c3ccccc3nc(SCC(=O)Nc3ccc(F)cc3)n2n1 the results were VDR inhibitor -5%, Pin1 inh -10% and TDP1 inh 0%.
`Cc1nc(NCc2ccccc2)c2nc(-c3ccccc3)n(CC(C)(C)CN(C)C)c2n1` gave TDP1 inh 11%.
`Cc1ccc2[nH]c(=S)cc(C)c2c1` gave VDR inhibitor -22%, Pin1 inh 3%, ASM inhibitor 0%, PLK1 PBD block 6µM*, Tb PFK inh -3% and TDP1 inh 8%.
For CCN1c2ccccc2N(C)C1(C)c1ccccc1 (stereo unspecified) the results were VDR inhibitor inconclusive, Pin1 inh inconclusive, ASM inhibitor -6%, PLK1 PBD block 1.7µM*, Tb PFK inh -5% and TDP1 inh 8%.
For N#Cc1nc(Nc2ccc(Br)cc2)nc(NC2CCCC2)n1 the results were Pin1 inh 17% and TDP1 inh -2%.
CCCCC[C@H](O)/C=C/[C@@H]1[C@H](C/C=C\CCCC(=O)O)[C@@H](O)C[C@H]1O was read as VDR inhibitor 0% and TDP1 inh 4%.
For CCc1ccc(NC(=O)CC2C(=O)N(c3ccc(Cl)cc3)C(=O)N2Cc2cccs2)cc1 (stereo unspecified) the results were VDR inhibitor 5%, Pin1 inh 15% and TDP1 inh 3%.
For CCCCn1c(=O)c2oc3ccccc3c2n(Cc2ccc(OC)cc2)c1=O the results were VDR inhibitor 3%, Pin1 inh -6% and TDP1 inh 3%.
Screening O=C(CSc1ncccn1)N/N=C/c1cccc([N+](=O)[O-])c1 returned VDR inhibitor -16%, Pin1 inh -10%, ASM inhibitor -1%, PLK1 PBD block -2%, Tb PFK inh -4% and TDP1 inh 2%.
For COc1ccc(/C=C/C(=O)N2CCNC(=O)C2)c(OC)c1 the results were VDR inhibitor -9%, Pin1 inh 0%, ASM inhibitor 1%, PLK1 PBD block -10%, Tb PFK inh 0% and TDP1 inh 5%.
Screening COc1ccc(N2CCN(C(=O)C3CCN(S(=O)(=O)c4cccs4)CC3)CC2)cc1 returned VDR inhibitor inconclusive, Pin1 inh 1%, ASM inhibitor -4%, PLK1 PBD block 17µM*, Tb PFK inh 4% and TDP1 inh 5%.
`COc1cccc2cc(C(=O)Nc3ccc(CC(=O)O)cc3)c(=O)oc12` gave VDR inhibitor 9%, Pin1 inh inconclusive and TDP1 inh 1%.
COc1cccc(C2/C(=C(\O)c3ccc4c(c3)OCCO4)C(=O)C(=O)N2CCCn2ccnc2)c1 (stereo unspecified) was read as VDR inhibitor inconclusive, Pin1 inh -10%, ASM inhibitor -1%, PLK1 PBD block 27µM*, Tb PFK inh -3% and TDP1 inh 5%.
